# SARS PLpro yeast: inhibitors of SARS-CoV papain-like protease in yeast | actives 0.19% (n = 330,000) | S. cerevisiae expressing SARS-CoV PLpro, growth rescue | Potency, µM (titrated, usually from 32.9 µM), for inactives: at the top dose activity, positive = growth rescue, usual class: activators | AID 485353; calls by dose curve; further: potency means the concentration at half of the fitted maximal effect; 0% is about no effect; nearly all actives have a fitted effect of over 55% in size
# Pf growth 48h: P. falciparum growth inhibition at 48 hours (one generation). P. falciparum luciferase growth in erythrocytes, 48 h. Potency, µM (series often up to 28.7 µM), without a hit: at the highest dose activity change, negative = inhibition, hits mostly inhibitors. actives 5.9% (n = 310,000); further: potency means the concentration at half of the fitted maximal effect; on the % scale 0 is the no-effect control and ±100 the full control effect
#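 Parasite viability was followed by luminescence of a genomically integrated firefly luciferase. Cultures held 0.1% parasitemia at 2% hematocrit (final), incubated under 5% CO2 at 37 C.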
# CHX counter: counter-screen hit for Shiga toxin inhibitors, cycloheximide | max response, % | cell reporter, cycloheximide protein synthesis inhibition counterscreen | AID 2314 | actives 12% (n = 300,000); in the data active means max response mostly above about 13%, no sharp cut-off; inactive means mostly below about 14%; further: read at 38.3 µM for the half of the compounds with a filed dose; 0% is about no effect
# Pf growth 96h: P. falciparum growth inhibition at 96 hour, primary screen for plastid delayed-death inhibitors; P. falciparum luciferase reporter growth, 96 h; actives 6.9% (n = 320,000); Potency, µM (highest dose often 28.7 µM), for the others: at the top dose activity change, negative = inhibition, hits mostly inhibitors; further: potency means the concentration at half of the fitted maximal effect; on the % scale 0 is the no-effect control and ±100 the full control effect
#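 P. falciparum expressing integrated firefly luciferase grown in erythrocytes (2% hematocrit, 0.05% parasitemia final) with compounds for 96 hours at 37 C, 5% CO2. Growth inhibition read as loss of luminescence after adding luciferase detection reagent.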
# Shiga inhibitor: blocks Shiga toxin action in Vero cells; actives 9.2% (n = 290,000); inhibition, % at 38.7 µM; AID 2315; Vero cells, Shiga toxin protein synthesis inhibition reporter; in the data active means inhibition mostly above about 28%, no sharp cut-off; inactive means mostly below about 43%; further: 0% is about no effect
# NS1 function inh: influenza NS1 inhibition | Potency, µM (top dose mostly 46.1 µM), for the others: top-dose activity, positive = more growth | actives 0.4% (n = 270,000); calls by dose curve; further: potency means the concentration at half of the fitted maximal effect; actives are rising curves; nearly all actives have a fitted effect of over 50% in size
#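 S. cerevisiae expressing influenza A NS1, grown in glucose, washed, then diluted 1:100 into pH 6.0 -URA galactose medium with 23 nl compound. Growth recovery read as OD600; NS1-free strain serves as control.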
# Numbers without * were called inactive; i = inactive; ? = inconclusive; nt = no result given; ! = a repeat was not active; [ ] = remark or other dose. In the library only some 21% were active in any assay of this set; here they are far more common. Unless noted, the call rests on the fitted dose curve; in most records, active means well fitted inhibition curve with a large enough effect; inconclusive means small, poorly fitted or top-dose-only effect, or another doubt; inactive means no such curve, though single readings can be large or run the other way.
SMILES,SARS PLpro yeast,Pf growth 48h,CHX counter,Pf growth 96h,Shiga inhibitor,NS1 function inh
Cn1c(=NC(=O)C(C)(C)C)sc2cccc(F)c21,1.3%,10.9%,12.9,7.0%,57.9*,-6.2%
COc1ccc(OC)c(/C=C/C(=O)c2ccc3c(c2)OCCO3)c1,-6.4%,-29.7%,25.2*,-10.9%,26.2*,-31.3%
CN(CC(=O)Nc1cccc(F)c1)C(=O)CSc1ccccc1,-3.6%,?,nt,33.3%,nt,nt
COc1cc(/C=C2\C(C)=C(C#N)c3nc(N)c(C#N)c(C)c32)ccc1OCC(=O)O,0.0%,22.5%,-1.9,18.5%,-9.0,10.4%
COc1ccc(C(=O)N2CC(c3ccccc3)CC2=O)cc1 (stereo not given),0.6%,-49.8%,43.8*,42.6%,63.4*,-0.4%
Cn1c(SCC(=O)NC2CCCC2)nnc1-c1ccco1,-6.2%,14.6%,-2.8,1.0%,-7.0,5.5%
COc1ccc(N(C(=O)CNC(=O)c2cccs2)C(C(=O)NCC2CCCO2)c2ccccc2)cc1 (stereo not given),0.1%,-28.7%,-3.3,40.8%,-13.3,6.1%
O=C(Nc1ccc2nc(N3CCOCC3)sc2c1)c1ccc(F)cc1,1.3%,-27.9%,nt,?,nt,nt
N=c1n(Cc2ccccc2)c2ccccc2n1CC(O)c1ccccc1 (stereo not given),-21.2%,2.08µM*,-5.5,2.33µM*,-7.9,?
CCn1cc(C(C)NC(=O)COc2ccc(Cl)cc2C)c(C)n1 (stereo not given),-2.1%,-13.9%,-2.1,nt,-13.1,-16.1%
CCOc1ccccc1C(=O)OCC(=O)Nc1ccc(OC(F)F)cc1,-11.6%,33.6%,16.8*,nt,42.3,-21.7%
Cc1nonc1C(=O)N/N=C/c1ccc([N+](=O)[O-])o1,-1.0%,?,45.9*,?,88.4*,nt
Cc1nnc(SCc2ccc(F)cc2Cl)s1,-0.6%,94.7%,41.4*,151.6%,68.5*,-11.9%
O=C1C(Cl)=C(N2CCN(Cc3ccccc3)CC2)C(=O)N1Cc1ccccc1,-5.4%,?,1.3,-3.9%,-13.5,-13.8%
CCC(CC)C(=O)Nc1cccc(C(=O)c2ccccc2)c1,4.3%,nt,-2.7,?,-10.6,-3.9%
Cc1ccccc1C(=O)Nc1ccccc1NC(=O)c1ccccc1Br,1.6%,?,-4.0,-7.3%,1.1,0.1%
COc1ccc(NC2CCCN(C(=O)c3c(C)noc3C)C2)cc1 (stereo not given),1.9%,?,-2.9,1.85µM*,-15.1,3.2%
CCC(=O)N(C)CCc1cc2c(c(OC)c1/C=N/Nc1ccc(C(=O)O)cc1)OCO2,-0.6%,40.2%,35.2*,4.9%,36.4,8.4%
CCN1CCN(C(=O)Cc2ccc(C)cc2)CC1,-4.5%,16.1%,21.9*,13.8%,41.9,0.9%
CCc1ccc(N/C(SCc2cccc(F)c2)=C(/C#N)C(=O)NCc2ccco2)cc1,-7.8%,?,21.0*,51.4%,28.8,?
Cc1ccc(C2(C)NC(=O)N(CC(=O)NC(=O)NC(C)(C)C)C2=O)cc1 (stereo not given),-2.0%,1.6%,-1.1,-14.9%,3.7,-13.6%
Cc1ccc(-n2cc(CNCCc3cscn3)c(-c3ccc(F)cc3)n2)cc1,-0.4%,?,10.2,7.4%,28.5,3.0%
CCOC(=O)[C@H]1[C@H]2COc3ccc(Cl)cc3[C@@H]2N2C(=O)c3cc(F)c(F)cc3NC(=O)[C@@]12C,0.5%,?,nt,?,nt,nt
CC(OC(=O)c1ccc(S(=O)(=O)NCc2ccco2)cc1)C(=O)Nc1ncc(Cl)cc1Cl (stereo not given),-4.2%,-2.3%,12.2,24.4%,-2.7,5.9%
COc1ccc(-n2nc(C(=O)NCC(=O)N3CCN(C)CC3)c3ccccc3c2=O)cc1OC,13.4%,-7.6%,-0.8,129.9%,19.3,2.0%
SMILES,SARS PLpro yeast,Pf growth 48h,CHX counter,Pf growth 96h,Shiga inhibitor,NS1 function inh
CN(C)C(=O)Oc1cccc([N+](C)(C)C)c1,0.5%,?,-3.2,4.15µM*!,-13.4,0.4%
c1ccc(-c2nc(-c3ccco3)cs2)nc1,11.2%,105.2%,29.7*,78.4%,107.3*,-23.2%
COc1cccc(N(CC(=O)NC(C)(C)C)C(=O)C2CSC(=O)C2)c1 (stereo not given),-0.1%,-0.8%,6.8,-8.4%,10.8,-7.3%
O=C(NCc1ccco1)c1ccccc1NC(=O)C1CC(=O)N(c2ccc(Cl)cc2)C1 (stereo not given),-1.5%,-17.3%,0.6,7.38µM*,-4.2,-19.3%
C/C(=N\NC(=O)c1cccc(S(=O)(=O)N2CCOCC2)c1)c1ccc(O)cc1,3.5%,-20.5%,nt,0.586µM*,nt,nt
CCOc1ccc(OCCSc2nc(C)cc(=O)[nH]2)cc1,-1.1%,27.6%,29.8*,?,124.2*,-13.3%
O=C(C[n+]1cc(-c2ccc(Cl)cc2)n2c1CCCCC2)c1ccccc1,-0.6%,?,25.5*,?,52.3*,-1.7%
O=C(NCc1cccnc1)/C(=C/c1ccccc1)NC(=O)c1ccccc1,0.2%,3.1%,-4.0,-3.0%,-13.7,-1.2%
Cc1cc(NC(=O)CSc2nc3ccccc3c(=O)n2-c2ccccc2)no1,6.8%,29.2%,-3.6,nt,-16.5,-3.1%
O=C1C(c2[nH]c3ccc(S(=O)(=O)O)cc3c2O)=Nc2ccc(S(=O)(=O)O)cc21,nt,nt,10.9,nt,-2.7,nt
CCc1nc(Nc2ccncc2)c2oc3ccccc3c2n1,-2.2%,13.1µM*,-2.3,nt,-10.2,-13.0%
C=CCn1c(=N)n(CC(O)COc2ccccc2OC)c2ccccc21 (stereo not given),7.9%,nt,-3.9,?,2.6,-2.6%
CC1=C(/C=C\C(=O)O)C(C)(C)CCC1,nt,nt,nt,nt,nt,-9.7%
O=C(O)c1cn(-c2ccc(F)cc2)c2cc(N3CCNCC3)c(F)cc2c1=O,nt,?,nt,3.38µM*,nt,nt
CCCCCCn1c(=O)[nH]c2nc3cc(N)ccc3nc2c1=O,10.6%,-25.9%,10.4,?,2.7,1.5%
CCOC(=O)C1CCN(S(=O)(=O)c2cc(Br)cc3c2N(C(=O)C2CC2)CC3)CC1,-18.8%,8.28µM*,-2.9,-0.8%,-7.8,-72.0%
CCOCCCNC(=O)c1oc2ccc3c(c2c1C)C(O)CC(C)(C)O3 (stereo not given),0.6%,-11.2%,8.1,2.4%,-2.6,4.6%
COc1ccc(CN2CCN(C3CCC3)CC2CCO)cc1C (stereo not given),7.6%,2.4%,-2.1,0.0%,-10.8,1.8%
COc1cccc2oc3cc(C#CC4(O)CCCCC4)ccc3c(=O)c12,-19.4%,330.2%,34.7*,i,57.5*,-66.3%
O=C(OCc1nnc(-c2ccccc2)o1)c1cc([N+](=O)[O-])ccc1Cl,-3.7%,17.3%,-3.9,-1.7%,-5.3,nt
Cc1ccccc1CSCC(=O)NC(=O)NCc1ccco1,-4.2%,49.3%,16.0*,6.57µM*,11.9,-4.4%
CC(Oc1ccccc1)C(=O)N1CCN=C1SCc1ccccc1F (stereo not given),-0.9%,?,2.5,-17.6%,19.8,-7.9%
O=C(c1cc(C(=O)c2ccco2)cc(C(=O)c2ccco2)c1)c1ccco1,-3.0%,35.2%,1.6,81.6%,-8.6,-2.1%
O=S(=O)(Nc1ccc2c(c1)nc1n2CCN(Cc2ccccc2)C1)c1ccccc1,0.3%,66.2%,116.7*,38.8%,111.5*,5.5%
Cc1ccc(C)c(NS(=O)(=O)c2cc(C(=O)NCc3ccncc3)ccc2C)c1,3.9%,17.4%,-1.0,0.9%,-8.8,-6.5%
Cc1ccc2c(CN(C)Cc3ccccc3)cc(=O)oc2c1C,-1.1%,-6.8%,43.6*,46.4%,46.1*,-11.6%
Cc1nc(C)c(-c2csc(Nc3ccc(F)cc3)n2)s1,-23.9%,94.9%,32.6*,21.7%,63.7*,nt
O=C(Nc1ccc(Cc2ccncc2)cc1)c1cccc([N+](=O)[O-])c1,-7.8%,32.7%,23.0*,-9.0%,-23.3,-5.4%

# Compound activity deposited in PubChem BioAssay by National Center for Advancing Translational Sciences (NCATS).
